# Screening results (PubChem BioAssay)
# Rv3671c protease = Rv3671c (M. tuberculosis) protease inhibition. inhibition, % at 5.96 µM. P9WHR9. 320,000 tested, 0.048% active; in the data active = inhibition above about 38%;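 note: extracellular domain of Rv3671c used as enzyme; 0% = enzyme with DMSO and 100% = no enzyme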
# GDH-TPI counter = inhibits GDH-TPI coupling enzymes, artifact for Mtb FBA screen | inhibition, % at 4.8 µM | 360,000 tested, 1.2% active | GDH-TPI coupled enzyme counterscreen, NADH absorbance; in the data active = inhibition above about 30%;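 note: 0% = DMSO wells and 100% = wells lacking the enzyme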
# RecA intein inh = Mtb RecA intein splicing inhibition | P9WHJ3 | cell-free RecA intein splicing, fluorescence | inhibition, % (concentration not given with the values) | 290,000 tested, 0.75% active | AID 2221; in the data active = inhibition above about 30%;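 note: 0% = vehicle wells and 100% = reference inhibitor control wells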
# Target sequence (P9WHJ3 whole entry, looked up): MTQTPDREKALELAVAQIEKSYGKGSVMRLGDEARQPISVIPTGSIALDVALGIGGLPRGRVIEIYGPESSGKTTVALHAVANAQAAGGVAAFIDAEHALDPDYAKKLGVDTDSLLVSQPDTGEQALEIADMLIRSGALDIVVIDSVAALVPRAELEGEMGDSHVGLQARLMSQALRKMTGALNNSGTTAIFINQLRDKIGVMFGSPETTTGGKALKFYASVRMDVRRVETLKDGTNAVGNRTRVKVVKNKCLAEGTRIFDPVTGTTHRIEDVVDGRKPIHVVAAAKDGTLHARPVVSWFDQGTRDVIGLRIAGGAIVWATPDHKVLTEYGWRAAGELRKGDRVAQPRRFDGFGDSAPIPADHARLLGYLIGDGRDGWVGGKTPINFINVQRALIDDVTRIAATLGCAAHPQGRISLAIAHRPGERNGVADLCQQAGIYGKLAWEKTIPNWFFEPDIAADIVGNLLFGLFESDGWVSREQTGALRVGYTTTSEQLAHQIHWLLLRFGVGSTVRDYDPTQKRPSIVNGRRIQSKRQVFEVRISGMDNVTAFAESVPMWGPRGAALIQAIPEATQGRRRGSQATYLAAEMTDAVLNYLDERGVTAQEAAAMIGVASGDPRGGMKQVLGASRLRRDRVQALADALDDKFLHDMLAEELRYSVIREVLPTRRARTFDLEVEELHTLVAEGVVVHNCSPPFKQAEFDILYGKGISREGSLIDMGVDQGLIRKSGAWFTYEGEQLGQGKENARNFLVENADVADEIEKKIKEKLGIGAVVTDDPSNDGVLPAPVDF
# Mtb FBA inh = Mtb fructose-bisphosphate aldolase inhibition; P9WQA3; purified M. tuberculosis FBA, fluorescence read-out; 360,000 tested, 2.3% active; inhibition, % at 1 µM; in the data active = inhibition above about 27%;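 note: 0% = vehicle and 100% = reference inhibitor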
# BH1578 lux ind = induces V. cholerae light production without autoinducers; V. cholerae BH1578 lux reporter, luminescence, 6 h; activation, % at 18.7 µM; 350,000 tested, 0.16% active; AID 588436; in the data active = activation mostly above about 9.7%, no sharp cut-off
# Mtb UGM inh = blocks M. tuberculosis UGM enzyme | AID 504406 | inhibition, % at 10 µM | 320,000 tested, 0.06% active | purified UGM, fluorescence polarization probe displacement; in the data active = inhibition above about 10%, passing the limit was not always enough
# GFP chromophore = counter-screen GFP chromophore formation inhibition; shares compounds with RecA intein inh; cell-free GFP chromophore formation, fluorescence; EC50, µM; 2,100 tested, 83% active; AID 434968; call rule not given here
# * hit, by the source's call; i = inactive; nt = not tested or not shown. In the library only some 4.1% were active in any assay of this set; here they are far more common.
SMILES,Rv3671c protease,GDH-TPI counter,RecA intein inh,Mtb FBA inh,BH1578 lux ind,Mtb UGM inh,GFP chromophore
CCOc1ccc2nc(C(C)O)[nH]c2c1 (configuration not stated),3,3,1,3,i,2,nt
CCCc1cc(-n2ccnc2C)n2c(nc3ccccc32)c1C#N,17,5,nt,7,i,-1,nt
CC(=O)OC[C@@H]1CN(Cc2ccccc2)C[C@H](n2cnc3c(NCc4ccc(F)cc4)ncnc32)O1,nt,9,nt,4,i,nt,nt
O=C1NCCCC2c3c(cc(Br)c(O)c3Br)OC12N1CCCCC1 (configuration not stated),4,6,38*,1,i,-3,5.5*
Cc1nc2ccc(C(=O)N(C)Cc3ccco3)cn2c1N(C)C(=O)CCc1ccccc1,nt,-4,nt,-1,-5,nt,nt
O=C(Oc1ccccc1N1C(=O)CCC1=O)c1ccco1,5,-2,36*,1,-1,1,>38
COc1ccc(CCn2c(-c3ccco3)nc3nc4ccccc4nc32)cc1,-1,21,1,3,0,3,nt
Cc1ccc(C(=O)NC(=S)NNS(=O)(=O)c2ccc(C)cc2)cc1,-3,-10,41*,3,0,4,>38
Cc1cccc(CS(=O)(=O)c2ncc(Cl)c(C(=O)Nc3nnc(C(C)C)s3)n2)c1,-8,11,86*,1,0,0,0.86*
Nc1ccc2nc(-c3ccccc3)c(-c3ccccc3)nc2c1,3,7,-207,2,0,-1,nt
CCc1ccc(C(O)(CNCc2ccccc2)c2ccccc2)cc1 (configuration not stated),nt,3,3,1,-1,1,nt
FC(F)(F)c1ccc2c(c1)N(CCCN1CCN(CCCl)CC1)c1ccccc1S2,3,-6,63*,12,0,2,17*
NCCCCCNC(=O)c1nc[nH]c1C(=O)NCC(=O)OCc1ccccc1,-7,-8,nt,-1,-7,1,nt
COC(=O)C1=C(SC)N(c2ccccc2)C(c2ccccc2)CC1=O (configuration not stated),-1,23,0,3,0,-1,nt
COc1cc(C(=O)NCCC2=CCCCC2)ccc1OC1CCN(C(C)=O)CC1,-1,1,nt,-2,0,0,nt
Cc1nc2sc(-c3ccccc3)cc2c(=O)[nH]1,-6,18,4,1,i,1,nt
O=C(c1ccncc1)N(c1ccc2oc3c(c2c1)CCCC3)S(=O)(=O)c1ccc(F)cc1,-14,-2,51*,0,3,-1,4.1*
CC1(S(=O)(=O)O)CC(=O)c2ccccc2C1=O (configuration not stated),-7,11,93*,-1,0,-2,4.3*
CC(=O)Nc1ccc(NC(=O)c2nc(S(=O)(=O)Cc3ccccc3)ncc2Cl)cc1,-3,10,40*,2,0,-1,26*
Cc1cc(C(=O)OCC(=O)NCCc2ccccc2)c2ccccc2n1,3,-3,nt,6,0,4,nt
CCCc1[nH][nH]c(=O)c1C(c1cccc(Cl)c1)C(C#N)C#N (configuration not stated),0,5,52*,2,-2,-5,9.4*
CC(=O)NC(C)(c1ccccc1)c1nc(-c2cccc3cccnc23)cs1 (configuration not stated),nt,6,nt,5,i,nt,nt
COc1cccc(NC(=S)/C(=C(\[O-])c2ccc(OC(F)F)cc2)[n+]2ccccc2)c1,-10,8,37*,3,-2,2,35*
CCOC(=O)C1CCN(C(=O)COC(=O)c2nc3nc(C)cc(C)n3n2)CC1,-2,3,-6,2,-5,-2,nt
COc1ccc(/C=C2/C(=O)N(c3ccccc3)N=C2C)cc1,-155,-1,69*,3,-1,0,3.2*
SMILES,Rv3671c protease,GDH-TPI counter,RecA intein inh,Mtb FBA inh,BH1578 lux ind,Mtb UGM inh,GFP chromophore
Nc1nc(=S)c2[nH]c(=S)[nH]c2[nH]1,nt,18,nt,0,i,nt,nt
O=[N+]([O-])c1ccc(CN2CCN(Cc3c[nH]c4ccccc34)CC2)cc1,12,-6,-1,-3,i,-2,nt
CC(=O)Oc1ccc(/C=C2/C(=O)N(c3ccccc3)N=C2C)cc1,-163,11,93*,-2,-2,-2,3.5*
Cc1c(C)c2ccc(OCC(=O)Nc3ccccn3)c(C)c2oc1=O,10,1,0,8,0,1,nt
Cc1[nH]nc2c1C(c1ccsc1)C(C#N)=C(N)O2 (configuration not stated),4,6,83*,-2,i,-2,39*
Cc1ccc(S(=O)(=O)Nc2nc(CN3CCOCC3)nc3sc(C(=O)O)c(C)c23)cc1,nt,11,nt,8,i,nt,nt
O=C(NC1CC1)c1cccc2c1C(=O)c1ccc(N3CCC(N4CCCCC4)CC3)cc1S2(=O)=O,nt,2,nt,-14,-1,nt,nt
Cc1ccc(C(c2cc(Cl)c3cccnc3c2O)N2CCN(C)CC2)cc1 (configuration not stated),5,3,75*,4,0,0,8.7*
NS(=O)(=O)c1ccc(Nc2nc(-c3ccc(O)cc3)cs2)cc1,12,9,2,7,0,3,nt
COC(=O)C[C@]1(C(=O)OC)CN(C#N)N(c2ccc(Cl)cc2)C12c1ccccc1-c1ccccc12,-1,10,74*,-2,i,0,4.7*
CCn1c(COc2cccc3ccccc23)nnc1SCC(N)=O,-3,-8,3,-1,0,0,>38
CS(=O)(=O)c1cnc(-c2ccccc2)nc1Sc1ccc(F)cc1,-5,8,1,0,-1,0,nt
O=C(CCl)N(C/C=C/c1ccccc1)c1ccc2c(c1)OCCO2,7,7,85*,7,-1,-2,3*
O=C(Nc1ccc2nc(C(F)(F)F)[nH]c2c1)[C@@H]1O[C@H](CO)[C@@H](O)[C@H]1O,nt,-11,nt,0,0,nt,nt
CN(C)/C=C/C(=O)c1ccc2noc(-c3ccc(F)cc3)c2c1,-9,15,31*,-3,-1,2,>38
COc1cccc(C(=O)Nc2nc(SCc3ccc(Cl)cc3)n[nH]2)c1,11,1,39*,2,i,-3,>38
N=C1C(c2nc3ccccc3c(=O)[nH]2)=C(O)CN1CCO,0,1,-2,17,-8,-1,nt
COC(=O)c1c(NC(=O)/C=C/C(=O)O)sc(C)c1-c1ccc(C(C)C)cc1,-1,15,77*,3,4,1,13*
CCCCN1C=C(C(C)=O)C(=O)CC1,nt,-9,nt,1,-1,nt,nt
Cc1cc(C)cc(C(=O)NCC(=O)OCN2C(=O)c3ccccc3C2=O)c1,-5,-3,nt,4,1,1,nt
